One experiment concerns MAP3K3. The following applies: concentration: 1 μM, replicates: in singlicate; n = 1.
As to `Cn1cnc2c(N)ncnc21` [SKF-97623], the “%Inh” value stood at 0%.
In the case of `Cc1ccc(NC(=O)Nc2ccccc2)cc1-c1ccc(C(=O)Nc2ccncc2)cc1` [GSK1398471], the “%Inh” value is listed as 0%.
Regarding `CCn1c(-c2c(N)noc2C)nc2cnccc21` [SB-737856], the “%Inh” value is 0%.
On the same count and under the same terms, the same measure for `COc1ccc(Nc2nccc(-c3ccc(NC(=O)c4cc5cc(F)ccc5[nH]4)cc3)n2)cc1` [GSK1229496]: 0%; for `Nc1cccc(-c2ccc3c(N)n[nH]c3c2)n1` [GSK2192730]: 0%.
As to `CS(=O)(=O)CCNCc1nc(-c2ccc3ncnc(Nc4ccc(OCc5ccccc5)c(Cl)c4)c3c2)cs1.Cl` [GW582764], the “%Inh” value came out at 0%.
Turning to `COc1ccc(Nc2nccc(N3CCC(NC(=O)C(C)c4ccc(Cl)cc4)C3)n2)cc1` (stereo not drawn) [GSK1379735], the “%Inh” value is given as 0%.
`Cc1cnc(N)c(/C=C/c2cncc(C(=O)NCCc3ccc(Cl)cc3Cl)c2)c1.Cl` [GSK190937]: the “%Inh” value amounted to 0%.
On to `O=C(Nc1n[nH]c2nc(-c3cccs3)c(Br)cc12)C1CC1` [SB-735297], for which the “%Inh” value was found to be 36%.

In another experiment the test system is MAP3K4. Conditions: concentration: 1 μM, replicates: in singlicate; n = 1.
Regarding `COC(=O)C(Cc1ccccc1)NC(=O)NC1CCN(c2ccnc(Nc3ccc(F)cc3)n2)C1` (stereo not drawn) [GSK1379714], the “%Inh” value is recorded as 0%.
Take `CSc1ccc(-c2nc3n(c2-c2ccncc2)CCC3)cc1` [SKF-105561]: the “%Inh” value amounted to 9%.
Turning to `COc1ccc(Nc2nccc(N3CCC(NC(=O)c4cc5ccccc5s4)C3)n2)cc1` (stereo not drawn) [GSK1379738], the “%Inh” value was 29%.
In the case of `Cc1ccc(NC(=O)Nc2ccc(Cl)cc2)cc1-c1ccc(C(=O)Nc2ccncc2)cc1` [GSK1398472], the “%Inh” value is given as 6%.
As for `CC(C)c1ccc(O)cc1Nc1ccnc2ccc(C(F)(F)F)cc12` [GW482059], the “%Inh” value amounted to 13%.
`COC(=O)c1cccc(NC(=O)NC2CCN(c3ccnc(Nc4ccc(F)cc4)n3)C2)c1` (stereo not drawn) [GSK1379725]: the “%Inh” value was 24%.
With `O=c1cc(N2CCOCC2)nc2n(Cc3ccccc3F)ccn12` [GSK2297428], the “%Inh” value is on record as 0%.
`Cc1ccccc1-c1cc(-c2c[nH]nc2-c2ccccn2)ccn1` [GW680061]: the “%Inh” value was found to be 14%.
`COc1ccc(Nc2nccc(NCCNC(=O)Nc3cc(C)ccc3C)n2)cc1` [GSK1379899]: the “%Inh” value is 3%.
On the same count and under the same terms, the figure for `FC(F)(F)c1ccccc1-c1cc(-c2c[nH]nc2-c2ccccn2)ccn1` [GW679396] is 24%; for `Cc1ccccc1Cn1ccn2c(=O)cc(N3CCOCC3)nc12` [GSK2269905] it is 30%.
Same read-out and setting: the same measure for `Cc1ccc(NC(=O)Nc2ccc(Cl)c(C(F)(F)F)c2)cc1-c1ccc(C(=O)Nc2ccncc2)cc1` [GSK1398470]: 14%; for `CCc1ccc(-c2ccc3c(c2)-c2n[nH]cc2S(=O)(=O)N3C)cc1`: 19%; for `CNCc1ccc2nc(NC(=O)c3ccc(C(C)(C)C)cc3)cn2c1`: 4%.
The same measure, in the same setting: the same measure for `Fc1ccc(-c2nn3cccc(F)c3c2-c2ccncc2)cc1` [GW475620]: 0%; for `CNc1nc(-c2ccc3c(N)n[nH]c3c2)cc(N2C[C@@H](C(=O)Nc3ccccc3)CC[C@H]2C)n1` [GSK2298859]: 0%; for `Cc1ccc(NC(=O)Nc2ccccc2F)cc1-c1ccc(C(=O)Nc2ccncc2)cc1` [GSK1398477]: 24%.
On to `Cc1ccc(NC(=O)c2ccc(Cl)cc2)cc1-c1ccc(C(=O)Nc2ccncc2)cc1` [GSK1398467], for which the “%Inh” value worked out at 0%.
Turning to `COC(=O)C(NC(=O)NC1CCN(c2ccnc(Nc3ccc(F)cc3)n2)C1)c1ccccc1` (stereo not drawn) [GSK1379712], the “%Inh” value was 6%.
With `Nc1nccc(-c2c(-c3ccc(F)cc3)ncn2C2CCN(Cc3ccccc3)CC2)n1` [SB-219980], the “%Inh” value was determined as 0%.
As to `NS(=O)(=O)c1cccc(N/C=C2\C(=O)Nc3ccc(S(=O)(=O)Cc4c(Cl)cccc4Cl)cc32)c1` [GSK398099], the “%Inh” value was 0%.
Take `CN1c2ccc(-c3ccc(C(N)=O)cc3)cc2-c2[nH]ncc2S1(=O)=O`: the “%Inh” value worked out at 0%.
`CNC(=O)c1ccc(C)c(-n2c(C)cc(OCc3ccc(F)cc3F)c(Br)c2=O)c1`: the “%Inh” value worked out at 6%.
Take `Nc1ncnc2occ(-c3ccc4c(c3)CCN4C(=O)Cc3cc(F)ccc3F)c12` [GSK2645446]: the “%Inh” value is reported as 50%.
Regarding `Cc1c(Cn2c(C)c(C)n3c(=O)cc(N4CCOCC4)nc23)cccc1C(F)(F)F` [GSK2328680], the “%Inh” value is listed as 9%.
As to `Cc1ccc(-c2nc(Nc3ccncc3)c3ccccc3n2)s1` [GSK189015], the “%Inh” value turned out to be 26%.
Take `O=C1NC(=O)C(c2ccc(Cl)cc2)=C1Nc1cccc(Cl)c1` [SB-317651]: the “%Inh” value came out at 1%.

These data come from PMC5540273 (PLoS ONE, 2017).
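Further: KINOMEscan kinase panel screen.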
